The values that follow come from PubChem BioAssay (NCATS).

Molecules are shown by their SMILES. Results filed as inconclusive are left out. Where a call stands in place of a potency, no number is given. Active and inactive are the calls of the source. Unless noted, the call rests on the fitted dose curve. Bridge positions count the residues as written; N and C are the ends. Square brackets hold non-standard residues; d marks the D form. Peptide text beside a SMILES is read from it. hArg = N=C(N)NCCCC[C@H](N)C(=O)O; Mpa = O=C(O)CCS
Potency means the concentration at half of the fitted maximal effect.

Cytochrome P450 2D6 (Homo sapiens), sequence (P10635 whole entry, looked up): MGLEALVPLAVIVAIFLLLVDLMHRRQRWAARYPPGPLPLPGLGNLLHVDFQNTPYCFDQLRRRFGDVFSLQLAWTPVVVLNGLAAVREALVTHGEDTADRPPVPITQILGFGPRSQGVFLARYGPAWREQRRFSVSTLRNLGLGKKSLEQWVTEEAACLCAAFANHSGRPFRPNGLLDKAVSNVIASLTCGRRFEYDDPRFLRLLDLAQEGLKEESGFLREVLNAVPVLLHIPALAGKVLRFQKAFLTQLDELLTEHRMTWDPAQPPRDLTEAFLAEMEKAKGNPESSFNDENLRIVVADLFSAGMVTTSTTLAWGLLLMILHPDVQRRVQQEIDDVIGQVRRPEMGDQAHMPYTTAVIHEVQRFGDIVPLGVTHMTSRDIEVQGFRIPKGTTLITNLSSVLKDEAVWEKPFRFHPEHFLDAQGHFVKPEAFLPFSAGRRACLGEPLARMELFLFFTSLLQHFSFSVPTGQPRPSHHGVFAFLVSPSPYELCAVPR
Cytochrome P450 2C9 (Homo sapiens), sequence (P11712 whole entry, looked up): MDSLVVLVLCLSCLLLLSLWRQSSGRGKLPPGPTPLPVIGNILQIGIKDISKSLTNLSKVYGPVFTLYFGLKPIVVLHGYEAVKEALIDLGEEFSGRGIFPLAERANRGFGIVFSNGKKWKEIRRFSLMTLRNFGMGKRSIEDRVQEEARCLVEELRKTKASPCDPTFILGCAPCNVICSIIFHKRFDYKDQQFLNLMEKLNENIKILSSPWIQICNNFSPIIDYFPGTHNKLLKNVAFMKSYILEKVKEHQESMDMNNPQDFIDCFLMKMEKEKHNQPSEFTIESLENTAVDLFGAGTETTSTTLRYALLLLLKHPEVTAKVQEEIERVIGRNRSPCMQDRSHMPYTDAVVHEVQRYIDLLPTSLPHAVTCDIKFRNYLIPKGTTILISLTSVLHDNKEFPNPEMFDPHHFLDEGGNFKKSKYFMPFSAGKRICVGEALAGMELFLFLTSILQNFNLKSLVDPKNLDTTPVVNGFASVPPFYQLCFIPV

In the first assay the target is Cytochrome P450 2D6 (Homo sapiens) (UniProt P10635). Kind of assay: Cytochrome P450 family 2 subfamily D member 6 (CYP2D6) small molecule antagonists: luciferase biochemical (cell-free) qHTS assay (AID 1645840; active means well fitted curve in the direction sought with a large enough effect in the repeat runs; an effect the other way counts as inactive or inconclusive; further: nearly all actives have a fitted effect of over 55% in size). The settings on record: P450-Glo CYP2D6 enzyme, luciferin luminescence, 1 h; series mostly up to 57.4 µM. The method, boiled down:
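P450-Glo luminescent screen: recombinant CYP2D6 enzyme–proluciferin substrate mix preincubated with compound 10 min at room temperature, then NADPH regeneration added for 1 h at room temperature. Detection reagent added for 20 min; luciferin light read as relative luminescence units.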
On the technique in general: qHTS replaces the single test concentration by a dilution series.
As to `CN(C)CCc1c[nH]c2ccc(O)cc12`, the Potency was 31 µM (active).
Still for that read-out and setting: as for `CCCCCCCCCCCC[N+](C)(C)CCOc1ccccc1`, the figure is 1.74 µM (active).
Turning to `O=C(CCCN1CCC(n2c(=O)[nH]c3ccccc32)CC1)c1ccc(F)cc1`, the Potency is 6.92 µM (active).
Still for that read-out and setting: then `CCN(CC)C(C)C(=O)c1ccccc1` (stereo not drawn), with “inactive”; and `CCCCCCCCCCCCOS(=O)(=O)O`, with “inactive”.
As to `Oc1ccc([C@H]2CNCc3c2ccc(O)c3O)cc1O`, the Potency entry is “inactive”.

A further assay concerns the target Cytochrome P450 2C9 (Homo sapiens) (UniProt P11712). Kind of assay: Cytochrome P450 family 2 subfamily C member 9 (CYP2C9) small molecule antagonists: luciferase biochemical (cell-free) qHTS assay (AID 1645842; active means well fitted curve in the direction sought with a large enough effect in the repeat runs; an effect the other way counts as inactive or inconclusive; further: nearly all actives have a fitted effect of over 55% in size). Particulars: P450-Glo CYP2C9 enzyme assay, luciferin luminescence; series mostly up to 57.4 µM. The method, boiled down: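 Luminescence, after 20 min with luciferin detection reagent, reflected CYP2C9 turnover during a 1 h NADPH-driven reaction at 37C. Enzyme-substrate mix contained 0.4% bovine serum albumin and was preincubated with compound 10 min at room temperature.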
Consider `CN(C)CCc1c[nH]c2ccc(O)cc12`, for which the Potency entry is “inactive”.
Turning to `O=C(CCCN1CCC(n2c(=O)[nH]c3ccccc32)CC1)c1ccc(F)cc1`, the Potency result is “inactive”.
As for `CCN(CC)C(C)C(=O)c1ccccc1` (stereo not drawn), the Potency result is “inactive”.
Same read-out and setting: then `CCCCCCCCCCCCOS(=O)(=O)O`, with “inactive”; and `Oc1ccc([C@H]2CNCc3c2ccc(O)c3O)cc1O`, with 8.71 µM (active).

Test system in another assay: not listed separately
Kind of assay: Cytotoxicity counterscreen for inhibitors of SARS-CoV-2 cell entry (AID 1645845). Further: nearly all actives have a fitted effect of over 50% in size. Particulars: cell viability (SARS-CoV-2 entry assay cells); series mostly up to 57.1 µM. The essentials:
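Expi293F/hACE2 cells seeded overnight; cpd pin-transferred in DMSO, 1 h preincubation, + media, 48 h 37 C 5% CO2; ATPLite 1step luminescence; normalized to cells and no cells.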
`Oc1ccc(CCNCCCCCCNCCc2ccccc2)cc1O`: the Potency entry is “inactive”.
With `NC(=O)[C@@H]1CSSCCC(=O)N[C@@H](CCCCN=C(N)N)C(=O)NCC(=O)N[C@@H](CC(=O)O)C(=O)N[C@@H](Cc2c[nH]c3ccccc23)C(=O)N2CCC[C@H]2C(=O)N1` ([Mpa][hArg]GDWPC-NH2; disulfide 1-7), the Potency result was “inactive”.
Same read-out and setting: then `CCc1ccc(C(=O)C(C)CN2CCCCC2)cc1` (stereo not drawn), with “inactive”; and `O=C1C(CCS(=O)c2ccccc2)C(=O)N(c2ccccc2)N1c1ccccc1` (stereo not drawn), with “inactive”.
For the compound `CCCn1cnc2c1c(=O)n(CCCCC(C)=O)c(=O)n2C`, the Potency entry is “inactive”.
For the compound `CCN(CC)CCOC(=O)C1(c2ccccc2)CCCC1`, the Potency entry is “inactive”.
Take `OC[C@@H](O)[C@H](O)[C@H](O)[C@@H](O)CO`: the Potency result was “inactive”.
For the compound `CN(C)CCN1C(=O)c2ccccc2N(C)c2ccccc21`, the Potency result is “inactive”.
Consider `NC(=O)c1ncn([C@@H]2O[C@H](CO)[C@@H](O)[C@H]2O)c1N`, for which the Potency entry is “inactive”.
For the compound `CCCNC(C)(C)COC(=O)c1ccccc1`, the Potency result was “inactive”.
For the compound `Nc1c(NC/C=C\COc2cc(CN3CCCCC3)ccn2)c(=O)c1=O`, the Potency entry was “inactive”.
As to `CC[C@H](c1ccc(O)cc1)[C@@H](CC)c1ccc(O)cc1`, the Potency result was “inactive”.
On to `CCOC(=O)[C@H](CCc1ccccc1)N[C@@H](C)C(=O)N(CC(=O)O)C1Cc2ccccc2C1`, for which the Potency result is “inactive”.
Consider `O=c1[nH]cnc2c1ncn2[C@@H]1O[C@H](CO)[C@@H](O)[C@H]1O`, for which the Potency entry was “inactive”.
On the same count and under the same terms, then `CCN(CC)CCOc1ccccc1C(=O)CCc1ccccc1`, with “inactive”.
`CCCCC/C=C\C/C=C\CCCCCCCC(=O)NC(C)c1ccccc1` (stereo not drawn): the Potency entry was “inactive”.
Take `CCCCOc1cc(C(=O)OCCN(CC)CC)ccc1N`: the Potency result was “inactive”.
With `CN1CCC(=C2c3ccccc3CCc3cccnc32)CC1`, the Potency result was “inactive”.
Consider `CCCCCCCCCCCC[N+](C)(C)CCOc1ccccc1`, for which the Potency is 20 µM (active).
Take `CC(=O)Oc1ccc(C(=C2CCCCC2)c2ccc(OC(C)=O)cc2)cc1`: the Potency result is “inactive”.
Consider `O=C(CCCN1CCC(n2c(=O)[nH]c3ccccc32)CC1)c1ccc(F)cc1`, for which the Potency result is “inactive”.
Take `C(=C\c1ccccc1)/CN1CCN(C(c2ccccc2)c2ccccc2)CC1`: the Potency entry was “inactive”.
Regarding `CN1C[C@H](C(=O)N[C@]2(C)O[C@@]3(O)[C@@H]4CCCN4C(=O)[C@H](Cc4ccccc4)N3C2=O)C[C@@H]2c3cccc4[nH]cc(c34)C[C@H]21`, the Potency result is “inactive”.
With `CCCS(=O)c1ccc2nc(NC(=O)OC)[nH]c2c1` (stereo not drawn), the Potency result is “inactive”.
Regarding `CN1CCCN=C1COC(=O)C(O)(c1ccccc1)C1CCCCC1` (stereo not drawn), the Potency result was “inactive”.
In the case of `N[C@H](C(=O)O)[C@@H](O)c1ccc(O)c(O)c1`, the Potency entry is “inactive”.
In the case of `CC(C)(C)c1ccc(C(=O)CCCN2CCC(OC(c3ccccc3)c3ccccc3)CC2)cc1`, the Potency result was “inactive”.
`O=C(Nc1ccc(S(=O)(=O)N2CCOCC2)cc1)c1cc(Cl)ccc1NS(=O)(=O)c1ccc(Cl)s1`: the Potency result was “inactive”.
As to `NC(N)=N/N=C/c1c(Cl)cccc1Cl`, the Potency result is “inactive”.
Regarding `OC(CCN1CCCCC1)(c1ccccc1)C1CC2C=CC1C2` (stereo not drawn), the Potency result was “inactive”.
In the case of `CO[C@@H]1[C@@H](O[C@@H]2O[C@H](C)[C@@H](O[C@H]3C[C@@](C)(O)[C@@H](O)[C@H](C)O3)[C@H](N(C)C)[C@H]2O)[C@@H](CC=O)C[C@@H](C)[C@@H](O[C@@H]2CC[C@H](N(C)C)[C@@H](C)O2)/C=C/C=C/C[C@@H](C)OC(=O)C[C@H]1OC(C)=O`, the Potency result was “inactive”.
Take `CCCCCCCCCCCCOS(=O)(=O)O`: the Potency result was “inactive”.
As to `CCCCCOc1ccc(C2SC(=O)NC2=O)cc1OCC` (stereo not drawn), the Potency result was “inactive”.
As for `CCCCOc1ccc(C(=O)CCN2CCCCC2)cc1`, the Potency entry is “inactive”.
The same measure, in the same setting: as for `Oc1ccc([C@H]2CNCc3c2ccc(O)c3O)cc1O`, the entry is “inactive”.
For `CC(C)=CCOc1ccc(/C=C/C(=O)c2ccc(OCC=C(C)C)cc2OCC(=O)O)cc1`, the Potency result is “inactive”.

Test system in the next assay: not listed separately
Briefly: Primary qHTS for inhibitors of nuclear receptor binding SET domain protein 2 (NSD2) in an isogenic RCH-ACV NSD2 p.E1099K mutant (9B) (AID 1645876; active means well fitted curve in the direction sought with a large enough effect; an effect the other way counts as inactive or inconclusive; further: nearly all actives have a fitted effect of over 70% in size). Particulars: RCH-ACV NSD2 E1099K (9B) viability, CellTiter-Glo, 72 h; series mostly up to 44.9 µM.
On to `CN(C)CCc1c[nH]c2ccc(O)cc12`, for which the Potency entry was “inactive”.
As to `CCCCCCCCCCCC[N+](C)(C)CCOc1ccccc1`, the Potency was 1.33 µM (active).
Still for that read-out and setting: then `CCN(CC)C(C)C(=O)c1ccccc1` (stereo not drawn), with “inactive”.

Test system in a further assay: not listed separately
Kind of assay: Primary qHTS for inhibitors of nuclear receptor binding SET domain protein 2 (NSD2) in an RCH-ACV wild type WT cells (2C) (AID 1645877; active means well fitted curve in the direction sought with a large enough effect; an effect the other way counts as inactive or inconclusive; further: nearly all actives have a fitted effect of over 70% in size). The settings on record: RCH-ACV (leukaemia line) NSD2 WT (2C) viability, CellTiter-Glo, 72 h; series mostly up to 44.9 µM.
With `CN(C)CCc1c[nH]c2ccc(O)cc12`, the Potency result was “inactive”.
With `CCCCCCCCCCCC[N+](C)(C)CCOc1ccccc1`, the Potency was 0.944 µM (active).
Take `CCN(CC)C(C)C(=O)c1ccccc1` (stereo not drawn): the Potency result is “inactive”.
